Experimental findings from PubChem BioAssay (NCATS) are described below.

Molecules are shown by their SMILES. Records with an inconclusive call do not appear. Where a call stands in place of a potency, no number is given. Activity calls are given as the source filed them. Calls follow the shape of the dose curve; as a rule, active = well fitted inhibition curve with a large enough effect; inconclusive = small, poorly fitted or top-dose-only effect; inactive = flat fitted curve, though single readings scatter.

This assay concerns CRL-7250. The assay is described as follows: qHTS assay to identify novel small-molecules to repurpose for Merkel cell carcinoma treatment (AID 1296009). Also: nearly all actives have a fitted effect of over 60% in size. The settings on record: MCC and control cell lines, CellTiter-Glo viability, 72 h; series mostly up to 92 µM. The procedure, abridged: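 CellTiter-Glo luminescence after 72 hr compound exposure at 37 degree celsius gave cell viability. Libraries NPC and MIPE were run as 8- and 11-point dose responses; RLUs normalized to DMSO (negative) and no-cell (cytotoxicity) controls.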
As for `CC1C(=O)CC2C3C(O)CC(C(=O)O)C12CC3(C)C` (stereo not given), the Potency result is “inactive”.

As to `CC1CCC2(C(=O)OC3OC(COC4OC(CO)C(O)C(O)C4O)C(O)C(O)C3O)CCC3(C)C(=CCC4C5(C)CCC(O)C(C)(C(=O)O)C5CCC43C)C2C1(C)O` (stereo not given), the outcome is “inactive [at 9.27 µM]”.

Take `COc1cc(O)c2c(c1)C1(OC2=O)C(C)=CC(=O)C1O` (stereo not given): the Potency result is “inactive”.

`CN(C)C(=O)C(O)C(Cc1ccccc1)NC(=O)c1cc2cc(Cl)ccc2[nH]1` (stereo not given): the Potency entry was “inactive”.

On to `c1nc(NC2CCCCCC2)c2cc(CNC[C@H]3CCCO3)sc2n1`, for which the Potency result is “inactive”.

As for `N#CCc1ccc(O)cc1O[C@@H]1O[C@H](CO)[C@@H](O)[C@H](O)[C@H]1O`, the Potency result was “inactive”.

Regarding `CCOC(=O)COc1ccc2c(c1)C[C@@H](NC[C@H](O)c1cccc(Cl)c1)CC2`, the Potency result was “inactive”.

As for `CC1CCC23COC(=O)C2=CC(O)CC3C1(C)CCC1=CC(=O)OC1O` (stereo not given), the Potency result is “inactive”.

As to `CCOC(=O)c1cc(C#N)c(N2CCC(C(=O)NS(=O)(=O)Cc3ccccc3)CC2)nc1C`, the Potency entry was “inactive”.

Regarding `CC(F)(F)CN1CCOc2c(nn(-c3ccccc3Cl)c2-c2ccc(Cl)cc2)C1=O`, the Potency result was “inactive”.

Consider `COC(=O)C1=CO[C@@H](O[C@@H]2O[C@H](CO)[C@@H](O)[C@H](O)[C@H]2O)[C@H]2[C@@H]1CC(OC)O[C@@H]2C` (stereo not given in full), for which the Potency result was “inactive”.

Turning to `C[C@H](C(=O)NC1CCCC1)N(C(=O)Cn1nnc(-c2ccc3c(c2)OCO3)n1)C1CCCCC1`, the Potency result is “inactive”.

With `CC[C@H](C)[C@H](NC(=O)[C@H](Cc1ccc(O)cc1)NC(=O)[C@@H](N)C(C)C)C(=O)N[C@@H](Cc1cnc[nH]1)C(=O)N1CCC[C@H]1C(=O)N[C@@H](Cc1ccccc1)C(=O)O`, the outcome was “inactive [at 4.96 µM]”.

In the case of `COc1cc(C2Oc3c(OC)cc(/C=C/C(=O)OC[C@H]4O[C@@H](OC(C)(C)C(=O)O)[C@H](O)[C@@H](O)[C@@H]4O)cc3C2CO)ccc1O` (stereo not given in full), the Potency result was “inactive”.

As for `CC1(C)CC[C@]2(C(=O)O)CC[C@]3(C)C(=CCC4[C@@]5(C)C[C@@H](O)[C@H](O)C(C)(C)C5CC[C@]43C)C2C1` (stereo not given in full), the Potency result is “inactive”.

Regarding `C=C1C(=O)OC2C1C(O)CC1(C)C(O)CCC(C=O)C21` (stereo not given), the Potency entry was “inactive”.

For the compound `C/C(=C\CCC1(C)C2CC3C(C2)C31C)C(=O)O` (stereo not given), the Potency result is “inactive”.

As for `O=C(Nc1ccccc1-c1cn2c(CN3CCNCC3)csc2n1)c1ccc2ccccc2n1`, the Potency entry was “inactive”.

`C/C=C(\C)C(=O)OC[C@H]1O[C@@H](O[C@H]2[C@@H](O[C@H]3O[C@H](CO)[C@@H](O)[C@H](O)[C@H]3O[C@@H]3O[C@H](CO)[C@@H](O)[C@H](O)[C@H]3O)O[C@H](COC(=O)/C(C)=C/C)[C@@H](O)[C@@H]2O)[C@H](O)[C@@H](O)[C@@H]1O`: the outcome was “inactive [at 9.27 µM]”.

In the case of `COc1cc(O)cc(C)c1C(=O)OC1C(CO)OC(n2ccc(=O)[nH]c2=O)C1OC(C)=O` (stereo not given), the Potency entry was “inactive”.

`O[C@@](Cc1ncc(CC2(C(F)(F)F)CC2)[nH]1)(c1ccc(-n2cccn2)cc1)C(F)(F)F`: the Potency entry was “inactive”.

Turning to `CC1(CO)CC(O)C2(C)CCC3(C)C(=CCC4C5(C=O)CCC(OC6OC(C(=O)O)C(O)C(O)C6OC6OC(C(=O)O)C(O)C(O)C6O)C(C)(C)C5CCC43C)C2C1` (stereo not given), the outcome was “inactive [at 9.27 µM]”.

As to `COc1ccc(/C=C/C(=O)O[C@H]2[C@@H]3C=CO[C@@H](O[C@@H]4O[C@H](CO)[C@@H](O)[C@H](O)[C@H]4O)[C@@H]3[C@@]3(CO)O[C@@H]23)cc1O`, the Potency entry was “inactive”.

Consider `O=C(O)c1cccc(C(=O)CCC2OC(n3cnc4c(=O)[nH]cnc43)C(O)C2O)c1` (stereo not given), for which the Potency result was “inactive”.

Regarding `CC1C2=CC(=O)OC2(O)CC2C1C(O)CC1C(C)(CO)CCCC21C` (stereo not given), the Potency entry is “inactive”.

As for `CC(C)(Oc1ccc(-c2nc3cc(Cl)ccc3s2)cc1)C(=O)O`, the Potency result was “inactive”.

Turning to `O=C(O)Cc1nn(Cc2nc3cc(C(F)(F)F)ccc3s2)c(=O)c2nccnc12`, the Potency result is “inactive”.

Take `Cc1nc2cc(C(=O)NCc3ccccn3)nn2c(C)c1Cc1cccc(Cl)c1`: the Potency result was “inactive”.

On to `C[C@@H]1O[C@@H](O[C@H]2[C@H](OC(=O)[C@]34CCC(C)(C)C[C@H]3C3=CCC5[C@@]6(C)C[C@H](O)[C@H](O[C@@H]7O[C@H](CO)[C@@H](O[C@H]8OC[C@](O)(CO)[C@H]8O)[C@H](O)[C@H]7O)[C@@](C)(CO)C6[C@H](O)C[C@@]5(C)[C@]3(C)C[C@H]4O)OC[C@H](O)[C@@H]2O)[C@H](O)[C@H](O)[C@H]1O[C@@H]1OC[C@@H](O)[C@H](O[C@@H]2OC[C@](O)(CO)[C@H]2O)[C@H]1O` (stereo not given in full), for which the outcome is “inactive [at 9.27 µM]”.

On to `COC(=O)C1=C2Nc3ccccc3C23CCN2CCCC(C(C)O)(C1)C23` (stereo not given), for which the Potency result is “inactive”.

Take `Cc1c(NC(=O)N2CCOCC2)ccc2c1c1ccccc1n2C(C)C`: the Potency result was “inactive”.

With `C=CC(C)(O)CC/C=C(/C)C(=O)OC1C(OC2OCC(OC3OC(CO)C(O)C(O)C3O)C(OC3OCC(O)C(OC4OC(C)C(O)C(O)C4O)C3O)C2O)COC(OC(=O)C23CCC(C)(C)CC2C2=CCC4C5(C)CCC(OC6OC(CO)C(OC7OC(CO)C(O)C(OC8OCC(O)C(O)C8O)C7O)C(O)C6O)C(C)(C)C5CCC4(C)C2(C)CC3O)C1O` (stereo not given), the outcome is “inactive [at 4.96 µM]”.

On to `CC(C)C(C(=O)N(C)C(C)C(N)=O)N(C)C(=O)C1CCCN1C(=O)/C=C/C=C/C(O)C(C)O` (stereo not given), for which the Potency result is “inactive”.

Regarding `C=C1CCC2C(C)(C)C(O)CCC2(C)C1CCC(C)CCOC(C)=O` (stereo not given), the Potency entry is “inactive”.

On to `C1=Cc2ccccc2C(=C2CCN(CCCCc3nn[nH]n3)CC2)c2ccccc21`, for which the Potency result was “inactive”.

Regarding `COc1cccc(-c2ccc([C@@H](Oc3cc(-c4ccc(C[C@H](N)C(=O)O)cc4)nc(N)n3)C(F)(F)F)cc2)c1`, the Potency entry is “inactive”.

Regarding `CC(=O)N(O)CCCCCN1C(=O)CCC1=O`, the Potency entry was “inactive”.

For the compound `CC1=CC(=O)CC(C)(C)C1CCC(C)O[C@@H]1O[C@H](CO)[C@@H](O)[C@H](O)[C@H]1O` (stereo not given in full), the Potency result was “inactive”.

With `C/C=C(\C)C(=O)OC1CC2C(CC=C3CC(OC4CC(OC)C(OC5CC(OC)C(OC6CC(OC)C(OC7CC(OC)C(OC8CC(OC)C(OC9OC(CO)C(O)C(O)C9O)C(C)O8)C(C)O7)C(C)O6)C(C)O5)C(C)O4)CCC32C)C2(O)CCC(C(C)=O)C12C` (stereo not given), the outcome was “inactive [at 9.27 µM]”.

Consider `O=C(c1ccc(C#Cc2cccc(F)c2)cn1)N1CC2CC2C1` (stereo not given), for which the Potency entry was “inactive”.
